Records with an inconclusive call do not appear. Where a call stands in place of a potency, no number is given. Values without a mark were called inactive. Activity calls are given as the source filed them. Unless noted, the call rests on the fitted dose curve; in most records, active means well fitted curve in the direction sought with a large enough effect in the repeat runs; inconclusive means weak or mixed curves; inactive means no such curve, though single readings can be large; an effect the other way counts as inactive or inconclusive.
Experiments:
[1] = qHTS assay to identify small molecule agonists of the vitamin D receptor (VDR) signaling pathway - cell viability counter screen (AID 743224); further: series mostly up to about 63 µM; nearly all actives have a fitted effect of over 50% in size
Method in brief: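 Viability is measured in the same wells as the VDR-bla reporter assay: after 16 h compound treatment and 2 h substrate loading, CellTiter-Glo is added and luminescence read 30 min later.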

[2] = qHTS assay to identify small molecule agonists of the NFkB signaling pathway (AID 1159509; active means well fitted curve in the direction sought with a large enough effect in the signal ratio in the repeat runs, not every such curve was filed as active; the % refers to the signal ratio; further: series mostly up to about 61 µM)
Method in brief: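 ME-180 NFkB-bla, 2,000 cells/well, overnight plating; cpd pinned in DMSO, 5 h 37 C; B/G FRET substrate 1.5 h RT; ex 405, em 460/530 nm.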

[3] = qHTS assay to identify small molecule agonists of the NFkB signaling pathway - cell viability counter screen (AID 1159515; calls by dose curve; further: series mostly up to about 61 µM; nearly all actives have a fitted effect of over 55% in size)
Method in brief: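 Multiplexed viability readout: after the 5 hr compound exposure and 1.5 hr FRET substrate step, CellTiter-Glo reagent went into the same NFkB-bla ME-180 wells; ATP luminescence was measured after 30 min at room temperature.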

[4] = qHTS assay to identify small molecule agonists of the endoplasmic reticulum stress response signaling pathway (AID 1159516; active means well fitted activation curve with a large enough effect in the signal ratio in the repeat runs, not every such curve was filed as active; the % refers to the signal ratio)
Method in brief: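 Tox21 10K library screened in quantitative HTS format on ESRE-bla HeLa cells, a beta-lactamase reporter under ER stress response element control; 5 hr treatment, FRET read.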

[5] = qHTS assay to identify small molecule agonists of the endoplasmic reticulum stress response signaling pathway - cell viability counter screen (AID 1159517; calls by dose curve; further: series mostly up to about 61 µM; nearly all actives have a fitted effect of over 50% in size)
Method in brief: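 HeLa cells carrying an ESRE-driven beta-lactamase reporter receive compound for 5 hr at 37 C. Cell viability is then gauged with CellTiter-Glo by luminescence, 30 min at room temperature.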

[6] = qHTS assay to identify small molecule antagonists of the retinoid-related orphan receptor gamma (ROR-gamma) signaling pathway - cell viability counter screen (AID 1159520); further: nearly all actives have a fitted effect of over 50% in size
Method in brief: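 Cytotoxicity was read from cellular ATP (CellTiter-Glo luminescence) after 16 hr at 37 C with 1 uM doxycycline induction. The inducer was added 2 hr after compound transfer to Tet-on ROR gamma CHO cells.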

[7] = biological target: Nuclear receptor ROR-gamma (Homo sapiens) (UniProt P51449); experiment: qHTS assay to identify small molecule antagonists of the retinoid-related orphan receptor gamma (ROR-gamma) signaling pathway (AID 1159521; further: nearly all actives have a fitted effect of over 50% in size; further: potency means the concentration at half of the fitted maximal effect)
Method in brief: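 Screening format: cell-based luciferase reporter in CHO cells with doxycycline-inducible RORγ. Compound pre-exposure lasts 2 h, doxycycline is 1 uM final, induction runs 16 h at 37 C, and ONE-Glo luminescence is read.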

[8] = qHTS assay to identify small molecule agonists of the AP-1 signaling pathway - cell viability counter screen (AID 1159525; calls by dose curve; further: nearly all actives have a fitted effect of over 55% in size)
Method in brief: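 Luminescent ATP readout (Cell Titer Glo, 30 min RT), normalised to DMSO and tetra n-octyl ammonium bromide controls. Cells were ME-180 AP-1-bla in 0.5% dialyzed FBS Opti-MEM, with a 5 h, 37 °C compound exposure.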

[9] = qHTS assay to identify small molecule agonists of the AP-1 signaling pathway (AID 1159526; calls by dose curve)
[10] = biological target: Retinoic acid receptor RXR-alpha (Homo sapiens) (UniProt P19793); experiment: qHTS assay to identify small molecule agonists of the RXR signaling pathway (AID 1159527; calls by dose curve; further: nearly all actives have a fitted effect of over 35% in size; further: potency means the concentration at half of the fitted maximal effect)
Sequence of Retinoic acid receptor RXR-alpha (Homo sapiens) (P19793 whole entry, looked up): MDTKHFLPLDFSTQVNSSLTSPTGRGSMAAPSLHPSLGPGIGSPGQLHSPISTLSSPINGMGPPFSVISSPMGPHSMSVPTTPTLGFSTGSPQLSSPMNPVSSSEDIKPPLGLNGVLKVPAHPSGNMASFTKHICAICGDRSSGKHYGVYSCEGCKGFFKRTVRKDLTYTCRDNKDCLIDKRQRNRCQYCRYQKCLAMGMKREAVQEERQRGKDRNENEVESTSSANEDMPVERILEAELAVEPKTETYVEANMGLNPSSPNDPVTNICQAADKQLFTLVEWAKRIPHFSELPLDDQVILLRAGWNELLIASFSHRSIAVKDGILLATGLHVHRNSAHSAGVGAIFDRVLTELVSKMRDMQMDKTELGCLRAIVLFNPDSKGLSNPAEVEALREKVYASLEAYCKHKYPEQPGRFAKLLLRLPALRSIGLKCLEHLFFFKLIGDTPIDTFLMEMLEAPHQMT
Method in brief: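 Fluorescence ratio readout (460 vs 530 nm) from GeneBLAzer RXR-alpha HEK 293T cells after 16 hr compound treatment; cells seeded 5 hr beforehand in low-serum, charcoal-stripped medium.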

[11] = qHTS assay to identify small molecule antagonists of the retinoid acid receptor (RAR) signaling pathway - cell viability counter screen (AID 1159551); further: nearly all actives have a fitted effect of over 35% in size
Method in brief: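 Cytotoxicity counter screen in C3RL4 cells: 6 h compound exposure with 1 uM retinol (final), viability from cellular ATP by luminescence.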

[12] = qHTS assay to identify small molecule agonists of the RXR signaling pathway - cell viability counter screen (AID 1159529)
Method in brief: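 Viability read-out for the RXR-alpha agonist qHTS: luminescent CellTiter-Glo signal after 30 min at RT. HEK 293T bla reporter cells, 2% charcoal-stripped FBS, 16 hr compound incubation; tetraoctyl ammonium bromide as cytotoxic control.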

[13] = qHTS assay to identify small molecule antagonists of the retinoic acid receptor (RAR) signaling pathway (AID 1159552; further: nearly all actives have a fitted effect of over 50% in size)
Method in brief: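 Using a RARE-driven luciferase construct in C3RL4 cells, retinol at 1 uM final provided the agonist stimulus while compounds were co-applied. After 6 hours at 37 C, luminescence was recorded to flag inhibitors of retinol signaling.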

[14] = qHTS assay to identify small molecule agonists of the retinoic acid receptor (RAR) signaling pathway (AID 1159553); further: potency means the concentration at half of the fitted maximal effect
Method in brief: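 Agonist activity was scored in C3RL4 cells bearing a retinoic acid response element luciferase construct. Cells were treated with compounds for 6 hr at 37 C, and luciferase signal was measured as luminescence.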

[15] = qHTS assay to identify small molecule antagonists of the vitamin D receptor (VDR) signaling pathway - cell viability counter screen (AID 743225); further: nearly all actives have a fitted effect of over 50% in size
Method in brief: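 In this counter screen, VDR-bla HEK 293T cells receive test compound plus 3 nM final calcitriol for 16 h at 37C. Room-temperature steps of 2 h with the beta-lactamase substrate, then 30 min with CellTiter-Glo, precede the luminescence read.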

Row | SMILES | Potency [1] | outcome [2] | outcome [3] | outcome [4] | Potency [5] | Potency [6] | Potency [7] | Potency [8] | outcome [9] | Potency [10] | Potency [11] | Potency [12] | Potency [13] | Potency [14] | outcome [15]
1 | CCOC(=O)C(c1c(O)c2ccccc2oc1=O)c1c(O)c2ccccc2oc1=O | inactive | inactive | inactive | inactive | inactive | inactive | inactive | inactive | inactive | inactive | inactive | – | – | – | –
2 | CCCSP(=O)(OCC)Oc1ccc(Br)cc1Cl (stereo unspecified) | – | inactive | inactive | inactive | inactive | inactive | inactive | inactive | inactive | – | inactive | inactive | inactive | inactive | –
3 | ClC(Br)Br | inactive | inactive | inactive | inactive | inactive | inactive | inactive | inactive | inactive | – | inactive | inactive | inactive | inactive | inactive
4 | CCC1(c2ccccc2)C(=O)N=C(O)NC1=O (stereo unspecified) | inactive | inactive | inactive | inactive | inactive | inactive | inactive | inactive | inactive | 12 µM (active) | inactive | – | – | – | –
5 | Cc1nnc2n1-c1sc(CCC(=O)N3CCOCC3)cc1C(c1ccccc1Cl)=NC2 | inactive | inactive | inactive | inactive | inactive | inactive | inactive | inactive | inactive | inactive | inactive | – | inactive | inactive | –
6 | O=[N+]([O-])c1cccc2cccnc12 | inactive | inactive | inactive | inactive | inactive | inactive | inactive | inactive | inactive | – | inactive | inactive | – | inactive | inactive
7 | CNC(=O)Oc1ccc(N(C)C)c(C)c1 | inactive | inactive | inactive | inactive | inactive | inactive | inactive | inactive | inactive | – | inactive | inactive | inactive | inactive | inactive
8 | CCOC(=O)C1(c2ccccc2)CCN(CCc2ccc(N)cc2)CC1 | inactive | inactive | inactive | inactive | inactive | inactive | inactive | inactive | inactive | inactive | – | – | inactive | inactive | inactive
9 | C=C(C)[C@@H]1CC=C(C=O)CC1 | inactive | inactive | inactive | inactive | inactive | inactive | inactive | inactive | inactive | – | inactive | inactive | inactive | – | inactive
10 | [As]#[In] | inactive | inactive | inactive | inactive | inactive | inactive | inactive | inactive | inactive | – | inactive | inactive | inactive | – | inactive
11 | O=[N+]([O-])c1ccc2c3c(cccc13)CC2 | inactive | inactive | inactive | inactive | inactive | inactive | inactive | inactive | inactive | – | inactive | inactive | inactive | inactive | inactive
12 | O=[N+]([O-])c1cccc2c([N+](=O)[O-])cccc12 | inactive | inactive | inactive | inactive | inactive | inactive | inactive | inactive | inactive | – | inactive | inactive | – | inactive | inactive
13 | CC1CCC(=O)O1 (stereo unspecified) | – | inactive | inactive | inactive | inactive | inactive | inactive | inactive | inactive | inactive | – | inactive | – | – | inactive
14 | CC(Oc1ccc(Oc2ncc(C(F)(F)F)cc2Cl)cc1)C(=O)O (stereo unspecified) | inactive | inactive | inactive | inactive | inactive | inactive | 27.3 µM (active) | inactive | inactive | – | inactive | – | – | inactive | inactive
15 | CC(C)(C)OC(=O)c1ncn2c1[C@@H]1CCCN1C(=O)c1c(Br)cccc1-2 | inactive | inactive | inactive | inactive | inactive | inactive | inactive | inactive | inactive | – | inactive | – | – | inactive | inactive
16 | N#Cc1ccncc1 | inactive | inactive | inactive | inactive | inactive | inactive | inactive | inactive | inactive | – | inactive | inactive | – | inactive | inactive
17 | CCOP(=S)(OCC)Oc1ncn(-c2ccccc2)n1 | inactive | inactive | inactive | inactive | inactive | inactive | inactive | inactive | inactive | – | inactive | inactive | – | – | inactive
18 | O=C(Nc1ccccc1)c1ccccc1I | inactive | inactive | inactive | inactive | inactive | inactive | inactive | inactive | inactive | – | inactive | – | inactive | – | inactive
19 | Nc1cnn(-c2ccccc2)c(=O)c1Cl | inactive | inactive | inactive | inactive | inactive | inactive | inactive | inactive | inactive | – | inactive | – | – | – | –
20 | CC(COc1ccc(Oc2ccccc2)cc1)Oc1ccccn1 (stereo unspecified) | inactive | inactive | inactive | inactive | inactive | inactive | inactive | inactive | inactive | – | – | inactive | inactive | 13.7 µM (active) | –
21 | CC1CCCCC1NC(=O)Nc1ccccc1 (stereo unspecified) | inactive | inactive | inactive | inactive | inactive | inactive | inactive | inactive | inactive | – | inactive | – | inactive | – | inactive
22 | COC(=O)C(C)Oc1ccc(Oc2ccc(Cl)cc2Cl)cc1 (stereo unspecified) | inactive | inactive | inactive | inactive | inactive | inactive | inactive | inactive | inactive | – | inactive | – | – | – | inactive
